Our source for the cytotoxicity values is PubChem BioAssay AID430 (Sanford-Burnham Center for Chemical Genomics, 2006).

Screen size: about 63,000 compounds; about 1,100 (1.7%) were called active. Cut-off read from the data, not from the text of the source: active = cytotoxicity above about 50%; inactive = the rest. The list comes from a sample in which actives are over-represented; it also holds similar structures and randomly drawn compounds. Potency and affinity values are given separately.

The nature of this assay: cytotoxicity in HPDE-C7 cells, cell-based, fluorescence, HTS (AID 430).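 Note: cells exposed to compound for 48 hours before viability readout; 0% = vehicle and 100% = reference cytotoxic drug.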 The settings on record: HPDE-C7 pancreatic duct cells viability, at 10 µM, active compounds read high.
With `CCCc1nn(C)c2c1C(c1cccnc1)C(C#N)=C(N)O2` (stereo not given), the cytotoxicity is 3.9% (inactive).
For the molecule `COc1ccc(-c2nnc(SCC(=O)NC(C)c3ccccc3)o2)cc1OC` (stereo not given), the cytotoxicity is -26.2% (inactive).
On to `COc1ccc(C(=O)OCCN2C(=O)c3ccccc3C2=O)cc1`, for which the cytotoxicity is -2.8% (inactive).
In the case of `Cn1c(=O)c2c(nc(N3CCCCC3)n2CCSc2nc3ccccc3o2)n(C)c1=O` it was -14.5% (inactive).
In the case of `CC(C)C(=O)Nc1cccc(NC(=O)c2cccnc2)c1` it was -3.2% (inactive); in that of `CN(Cc1cccs1)C(=O)COc1ccc(-c2nnco2)cc1`, -5.5% (inactive); in that of `CSc1nc(NCc2ccco2)c2c3c(sc2n1)CN(C)CC3`, -21.3% (inactive).
Take `COC(=O)c1c(F)c(F)c(NCCO)c(F)c1F`: the cytotoxicity is -3.7% (inactive).
As for `CN(C)/C=c1\sc2c(C#N)cc(C(=O)c3ccc(Br)cc3)n2c1=O`, the cytotoxicity was -29.6% (inactive).
On to `CCC(C)N(C(=O)Cn1nnc2ccccc21)C(C(=O)NCc1ccco1)c1cccc(OC)c1` (stereo not given), for which the cytotoxicity was -10.2% (inactive).
Turning to `COc1ccc2nc3c(cc2c1)c(NC(=O)c1cccs1)nn3CC(C)C`, the cytotoxicity is 50.8% (active).
For `CCC1CCCCN1C(=O)Cn1c(=O)n(CCC(=O)NCc2ccco2)c(=O)c2sccc21` (stereo not given), the cytotoxicity is -4.6% (inactive).
Under `COc1ccc(NC(=O)c2ccc(COc3ccccc3Br)o2)cc1OC` stands 36.6% (inactive); under `O=C(Nc1ccc(N2CCOCC2)cc1)C1CCCN(S(=O)(=O)c2ccccc2)C1` (stereo not given), 0.2% (inactive); under `Oc1ccc(-c2[nH]ncc2-c2ccc(Cl)cc2)c(O)c1`, 33.3% (inactive).
As for `Cc1cc(C)n2nc(C(=O)NCc3ccco3)nc2n1`, the cytotoxicity is 11.2% (inactive).
Under `COc1ccc(-n2nnnc2SCC(=O)NCCc2ccc(OC)c(OC)c2)cc1` stands -0.4% (inactive); under `COc1ccc(S(=O)(=O)N2CCOCC2)c(Cl)c1Cl`, -17.3% (inactive); under `COc1ccc(NS(=O)(=O)c2ccc(Oc3ncccn3)cc2)cc1`, 17.1% (inactive).
Regarding `O=C(O)c1ccc(NC(=O)C2CC=CCC2C(=O)O)cc1` (stereo not given), the cytotoxicity is -3.4% (inactive).
Under `CCOC(=O)C(C#N)c1ccccn1` (stereo not given) stands -13.9% (inactive); under `CC1=Nn2c(nnc2-c2n[nH]c3c2CCC3)SC1`, -3.7% (inactive).
For `CCc1ccc(-c2nc(CN3CCCC(C(=O)NCCc4ccc(OC)c(OC)c4)C3)c(C)o2)cc1` (stereo not given), the cytotoxicity is 7% (inactive).
Consider `Cc1cnc(C(=O)Nc2ccc(N3CCOCC3)cc2)cn1`, for which the cytotoxicity is 1.3% (inactive).
In the case of `Cn1c(N)c(C(=O)COC(=O)C2(c3ccccc3F)CCCC2)c(=O)n(C)c1=O`, the cytotoxicity was -7% (inactive).
In the case of `COCCn1c(N)c(C(=O)NCC2CCCO2)c2nc3ccccc3nc21` (stereo not given) it was 11.4% (inactive); in that of `COc1cc2c(cc1OC)C1=C(C#N)CN(CC(=O)O)CN1CC2`, -4.5% (inactive); in that of `COc1ccc(N2CCN(C(=O)c3ccc(S(=O)(=O)N4CCOCC4)cc3)CC2)cc1`, 3.1% (inactive).
In the case of `CCCN1CN(Cc2ccco2)c2nc3ccccc3n2C1` it was -15.1% (inactive); in that of `CCS(=O)(=O)Nc1ccc(Cc2ccncc2)cc1`, -12.1% (inactive); in that of `CCOc1ccc(-c2nc(CSCC(=O)N3CCN(C(=O)c4ccco4)CC3)c(C)o2)cc1`, -10.8% (inactive).
Take `Clc1ccc2nc(NC3=NCN(CCN4CCOCC4)CN3)nc(-c3ccccc3)c2c1`: the cytotoxicity was -2.9% (inactive).
Under `Cc1cccc(C)c1NC(=O)C(c1ccccc1)N1CCC2(CC1)OCCO2` (stereo not given) stands 9.2% (inactive); under `OC1(c2cccc(C(F)(F)F)c2)CCN(c2ncnc3c2[nH]c2ccccc23)CC1`, 123% (active); under `C=C(C)COc1ccc(-c2[nH]ncc2-c2ccc(OC)c(OC)c2)c(O)c1`, 13.3% (inactive).
Consider `O=C(NCc1ccco1)c1sc(=S)n2c1[nH]c(=O)c1ccccc12`, for which the cytotoxicity is 82.7% (active).
Under `O=C1c2ccccc2-c2ncnc3cccc1c23` stands 0.7% (inactive).
For `O=C(Nc1cccnc1)c1ccc(COc2ccccc2Br)o1`, the cytotoxicity was 23.7% (inactive).
For `COc1ccccc1NC(=O)C1=C(C)Nc2ncnn2C1c1cccs1` (stereo not given), the cytotoxicity was 3.3% (inactive).
Under `Cn1c(Cn2c(=O)sc3ccccc32)nnc1SCC(=O)Nc1ccc(F)cc1` stands -7.1% (inactive).
Under `COc1ccc(-c2n[nH]c(C)c2-c2ccc(Cl)cc2)c(O)c1OC` stands -29.4% (inactive); under `COc1ccc(O)c(-c2[nH]ncc2C(=O)c2ccccc2C)c1`, -8.4% (inactive); under `Cc1csc(SCc2nnc(-c3ccccc3Br)o2)n1`, -11.9% (inactive).
With `CCCSC1=C(C#N)C(c2ccccc2C)CC(=O)N1` (stereo not given), the cytotoxicity was 10.1% (inactive).
For the molecule `CCc1[nH]nc2c1C(c1ccc(Br)s1)C(C#N)=C(N)O2` (stereo not given), the cytotoxicity was -2.9% (inactive).
In the case of `COc1ccc(NC(=O)C2CC(c3ccc(OC)c(OC)c3)=NO2)cc1OC` (stereo not given) it was -6.6% (inactive).
In the case of `Oc1ccc(Nc2nc(N3CCCC3)c3ccccc3n2)cc1` it was 73.1% (active); in that of `COc1ccc(C(=O)N2CCN(S(=O)(=O)c3ccc(C)cc3C)CC2)cc1OC`, 2.4% (inactive).
Under `CSc1ccc(C2C(C#N)=C(N)Oc3c2ccc(=O)c2c(C)oc(C)c32)cc1` (stereo not given) stands -8.9% (inactive).
Consider `CC1(C)Cc2c(c(N3CCOCC3)nc3sc(C(=O)N4CCCCC4)c(N)c23)CO1`, for which the cytotoxicity is -5.3% (inactive).
Consider `COCCCn1c(=O)c2ccccc2c2ccccc2c1=O`, for which the cytotoxicity is -14.8% (inactive).
Under `O=C1CC(C(F)(F)C(F)(F)C(F)(F)C(F)F)=Nc2ccccc2N1` stands -21.9% (inactive); under `Cc1cc(C(=O)N2CCN(c3cccc(Cl)c3)CC2)c(C)o1`, 53.3% (active).
Under `C1CCC(c2nn3c(-c4n[nH]c5c4CCC5)nnc3s2)CC1` stands 2.9% (inactive); under `O=S(=O)(Nc1ccc2c(c1)nc1n2CCN(Cc2ccccc2)C1)c1ccccc1`, 2.6% (inactive).
Under `COc1ccc(-c2cc3ccccc3n2CC(O)CN2CCOCC2)cc1` (stereo not given) stands -1.1% (inactive).
Turning to `Cc1cc(C)nc(N2CCC(CNC(=O)CCc3ccccc3)CC2)n1`, the cytotoxicity is -11.3% (inactive).
Under `O=S(=O)(Nc1nc2ccccc2nc1NCc1ccco1)c1ccc(Cl)cc1` stands 18.1% (inactive); under `COc1ccccc1NC(=O)c1cc(S(=O)(=O)N2CCC3(CC2)OCCO3)ccc1F`, 4.8% (inactive).
Under `Cc1ccc(CCNC(=O)C2CCCN(S(=O)(=O)c3cnc[nH]3)C2)cc1` (stereo not given) stands -8.4% (inactive); under `CCOC(=O)Nc1ccc2c(c1)N(C(=O)CCN1CCOCC1)c1ccccc1S2`, -7.9% (inactive).
With `CS(=O)(=O)N1CCc2cc(S(=O)(=O)N3CCN(Cc4ccc5c(c4)OCO5)CC3)ccc21`, the cytotoxicity was 6.1% (inactive).
Under `CCC(C(=O)c1ccc(O)cc1)c1ccccc1` (stereo not given) stands 9.4% (inactive); under `CCOC(=O)C1=C(N)n2c(s/c(=C\c3cccnc3)c2=O)=C(C(=O)OCC)C1c1cccnc1` (stereo not given), -31.3% (inactive); under `CC1(C)Cc2noc(N)c2C(C)(C)N1OC(=O)c1ccccc1`, -5.7% (inactive).
In the case of `Cn1c(=O)c2c(nc(SCC(=O)N3CCCc4ccccc43)n2C)n(C)c1=O` it was -17.3% (inactive); in that of `Cn1c(Cl)cnc1C1CC(=O)c2cc(Cl)ccc2O1` (stereo not given), 69.6% (active); in that of `COc1ccc(-c2cnc(SCC(=O)Nc3cc(C)on3)n2Cc2ccco2)cc1`, -8.9% (inactive).
Under `CCOc1ccccc1CN(Cc1ccco1)S(=O)(=O)c1ccc(-n2cnnn2)c(OC)c1` stands 56.5% (active); under `CCc1nnc(NC(=O)c2ccc(S(=O)(=O)N(CC)Cc3ccccc3)cc2)o1`, 35.7% (inactive); under `Cc1cc(C)c2c(CN3CCN(C)CC3)cc(=O)oc2c1`, -8.5% (inactive).
Consider `COC(=O)c1[nH]c2c(c1C)C(=O)CC(c1cccs1)C2` (stereo not given), for which the cytotoxicity is 70.9% (active).
Under `CC(C)[C@H](NC(=O)OC(C)(C)C)c1nnc(S(=O)(=O)Cc2c(F)cccc2Cl)o1` stands -7.3% (inactive); under `CC1=C(C(=O)Nc2ccccn2)C(c2ccc(F)cc2)n2ncnc2N1` (stereo not given), -6% (inactive).
Under `O=C(O)c1ccc(CN2C(=O)CSC2=S)cc1` stands 19.2% (inactive); under `Cc1ccc(C(=O)CSc2ncn[nH]2)cc1`, 17.6% (inactive); under `CCCCOC(=O)CSc1nc(N)c(C#N)c(-c2ccc(OC)cc2)c1C#N`, -16% (inactive).
In the case of `Cc1cc(C(=O)CSc2nnc(-c3ccccc3)n2C)c(C)n1C` it was 5.7% (inactive).
Consider `COc1cc2c(cc1OC)C1Cc3ccc(OC)c(OC)c3CN1CC2` (stereo not given), for which the cytotoxicity was -10.2% (inactive).
Consider `N#CCC(=O)N1CCn2c1nc1ccccc12`, for which the cytotoxicity is -11.2% (inactive).
Regarding `CCCOC(=O)C1C2C=CC3(CN(c4ccc(Cl)c(F)c4)C(=O)C13)O2` (stereo not given), the cytotoxicity is -15.1% (inactive).
For `Cc1nnc(SCc2cc(=O)[nH]c(Nc3nc(C)c4ccccc4n3)n2)s1`, the cytotoxicity was -0.8% (inactive).
Turning to `CS(=O)(=O)N1CCC(C(=O)N2CCC(Cc3ccccc3)CC2)CC1`, the cytotoxicity is 1.2% (inactive).
Turning to `S=c1[nH]nc(Cc2c[nH]c3ccccc23)o1`, the cytotoxicity was -0.8% (inactive).
In the case of `O=c1c2ccccc2nc(SCc2cc(F)cc3c2OCOC3)n1Cc1ccco1` it was -2.2% (inactive); in that of `COc1ccc(CCn2nnnc2C(CC(C)C)N2CCC(C(N)=O)CC2)cc1OC` (stereo not given), -10.9% (inactive).
Under `COc1cccc2cc(C(=O)N3CCC(C)CC3)c(=O)oc12` stands 36.9% (inactive).
For `COc1ccccc1N1CCN(Cc2cc(Br)c(O)c3ncccc23)CC1`, the cytotoxicity is 5.1% (inactive).
In the case of `CC(=O)Nc1ccc(NS(=O)(=O)c2ccc(Cl)c(C(=O)O)c2)cc1` it was 0.9% (inactive); in that of `Cc1cc2cc(C(c3nnnn3Cc3ccco3)N3CCc4ccccc4C3)c(=O)[nH]c2cc1C` (stereo not given), -4.7% (inactive); in that of `Cc1nnc(SCC(=O)Nc2ncc(Cc3ccc(F)cc3)s2)n1N`, -7.7% (inactive).
Regarding `COC(=O)c1ccc2c(=O)n(Cc3ccc4c(c3)OCO4)c(SCC(=O)N3CCCC3)nc2c1`, the cytotoxicity was 52.3% (active).
Under `COCCCNC(=O)c1c(N)n(/N=C/c2cccnc2)c2nc3ccccc3nc12` stands 33.1% (inactive); under `CCOC(=O)CC(=O)CSc1nc(N)c(C#N)c(-c2ccc(Cl)cc2)c1C#N`, 54.7% (active).
In the case of `OC(COc1ccccc1)CN1C2=NCCCN2c2ccccc21` (stereo not given), the cytotoxicity is 4.3% (inactive).
Under `CCN(C(=O)c1ccc(C(C)(C)C)cc1)c1nnc(Cn2nnc3ccccc32)s1` stands 81.9% (active); under `Cc1sc2ncn3ncnc3c2c1C`, 4.8% (inactive); under `CCOC(=O)Cc1c(C)c2ccc(N(CC)CC)cc2oc1=O`, -17.8% (inactive).
For `FC(F)(F)c1cccnc1N1CCN(c2ncnc3nc[nH]c23)CC1`, the cytotoxicity was -5.7% (inactive).
As to `O=C(Nc1cccc(NC(=O)N2CCN(c3ccccc3)CC2)c1)N1CCN(c2ccccc2)CC1`, the cytotoxicity is 56.3% (active).
